Among all 5,500 compounds or so, about 2,000 (36%) were called active. Roughly 18% stayed inconclusive and do not appear here. Rule as the data show it: active = normalized growth mostly below about 0.91 (no sharp cut-off); inconclusive = no clear call, values can overlap the other calls; inactive = mostly above about 0.92. The list shows a part of the results.
Test: chemical genetic growth profiling, strain panel (AID 1159580);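 also: tested at 20 µM; growth read once vehicle control cultures reached saturation at 30 °C; 1 = growth at the plate median or of vehicle wells; lower values mean less growth of the strain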
Conditions: growth OD

Measured: normalized growth

Cc1cccc(C)c1NC(=O)C1CCCCN1C (configuration not stated)
inactive: S. cerevisiae deletion strains, locus YJR075W, strain HOC1, active compounds read low 1 | S. cerevisiae deletion strains, locus YKL009W, strain mrt4, active compounds read low 1.04 | S. cerevisiae deletion strains, locus YKL068W, active compounds read low 0.999 | S. cerevisiae deletion strains, locus YKL085W, strain MDH1 (second series), active compounds read low 1 | S. cerevisiae deletion strains, locus YKL085W, strain MDH1, active compounds read low 1 | S. cerevisiae deletion strains, locus YKL160W, strain elf1, active compounds read low 0.994 | S. cerevisiae deletion strains, locus YKL190W, strain CNB1, active compounds read low 0.982 | S. cerevisiae deletion strains, locus YKR001C, strain vps1, active compounds read low 1.01 | S. cerevisiae deletion strains, locus YKR026C, strain gcn3, active compounds read low 0.979 | S. cerevisiae deletion strains, locus YKR091W, strain srl3, active compounds read low 0.994 | S. cerevisiae deletion strains, locus YLL001W, strain dnm1, active compounds read low 0.99 | S. cerevisiae deletion strains, locus YLL026W, active compounds read low 0.991 | S. cerevisiae deletion strains, locus YLL041C, strain sdh2, active compounds read low 1 | S. cerevisiae deletion strains, locus YLR027C, strain aat2, active compounds read low 0.992 | S. cerevisiae deletion strains, locus YLR039C, strain RIC1, active compounds read low 1.01 | S. cerevisiae deletion strains, locus YLR058C, strain SHM2, active compounds read low 1 | S. cerevisiae deletion strains, locus YLR102C, strain apc9, active compounds read low 1.02 | S. cerevisiae deletion strains, locus YLR113W, strain HOG1, active compounds read low 1.01 | S. cerevisiae deletion strains, locus YLR221C, strain rsa3, active compounds read low 0.996 | S. cerevisiae deletion strains, locus YLR258W, strain gsy2, active compounds read low 0.991 | S. cerevisiae deletion strains, locus YLR262C, strain YPT6 (second series), active compounds read low 0.986 | S. cerevisiae deletion strains, locus YLR262C, strain YPT6, active compounds read low 0.996 | S. cerevisiae deletion strains, locus YLR268W, strain sec22, active compounds read low 1.02 | S. cerevisiae deletion strains, locus YLR320W, strain mms22, active compounds read low 0.976 | S. cerevisiae deletion strains, locus YLR330W, strain CHS5, active compounds read low 1.01 | S. cerevisiae deletion strains, locus YLR342W, strain FKS1 (second series), active compounds read low 1.03 | S. cerevisiae deletion strains, locus YLR342W, strain FKS1, active compounds read low 0.992 | S. cerevisiae deletion strains, locus YLR357W, strain rsc2, active compounds read low 0.972 | S. cerevisiae deletion strains, locus YLR370C, strain arc18, active compounds read low 0.978 | S. cerevisiae deletion strains, locus YLR371W, strain rom2, active compounds read low 1.02 | S. cerevisiae deletion strains, locus YLR384C, strain iki3, active compounds read low 0.985 | S. cerevisiae deletion strains, locus YLR418C, strain cdc73, active compounds read low 1.03 | S. cerevisiae deletion strains, locus YML016C, strain PPZ1, active compounds read low 1 | S. cerevisiae deletion strains, locus YML032C, strain rad52, active compounds read low 0.998 | S. cerevisiae deletion strains, locus YML120C, strain ndi1, active compounds read low 0.987 | S. cerevisiae deletion strains, locus YML124C, strain tub3, active compounds read low 1.02 | S. cerevisiae deletion strains, locus YMR058W, strain fet3, active compounds read low 0.988 | S. cerevisiae deletion strains, locus YMR078C, strain ctf18, active compounds read low 1.01 | S. cerevisiae deletion strains, locus YMR125W, strain sto1, active compounds read low 0.98 | S. cerevisiae deletion strains, locus YMR129W, active compounds read low 0.995 | S. cerevisiae deletion strains, locus YMR205C, strain PFK2, active compounds read low 0.976 | S. cerevisiae deletion strains, locus YMR223W, strain ubp8, active compounds read low 0.998 | S. cerevisiae deletion strains, locus YMR231W, strain pep5, active compounds read low 0.985 | S. cerevisiae deletion strains, locus YMR263W, strain SAP30, active compounds read low 0.997 | S. cerevisiae deletion strains, locus YMR307W, strain GAS1, active compounds read low 0.985 | S. cerevisiae deletion strains, locus YNL067W, strain RPL9B, active compounds read low 0.996 | S. cerevisiae deletion strains, locus YNL071W, strain lat1, active compounds read low 0.989 | S. cerevisiae deletion strains, locus YNL128W, strain TEP1, active compounds read low 1.01 | S. cerevisiae deletion strains, locus YNL153C, strain GIM3, active compounds read low 1.01 | S. cerevisiae deletion strains, locus YNL183C, strain NPR1, active compounds read low 0.963 | S. cerevisiae deletion strains, locus YNL209W, strain ssb2, active compounds read low 0.987 | S. cerevisiae deletion strains, locus YNL233W, strain BNI4, active compounds read low 1.01 | S. cerevisiae deletion strains, locus YNL248C, strain rpa49, active compounds read low 0.976 | S. cerevisiae deletion strains, locus YNL250W, strain rad50, active compounds read low 0.999 | S. cerevisiae deletion strains, locus YNL271C, strain bni1, active compounds read low 1.01 | S. cerevisiae deletion strains, locus YNL298W, strain CLA4, active compounds read low 1.01 | S. cerevisiae deletion strains, locus YNL307C, strain MCK1, active compounds read low 1.02 | S. cerevisiae deletion strains, locus YNL322C, strain KRE1 (second series), active compounds read low 0.966 | S. cerevisiae deletion strains, locus YNL322C, strain KRE1, active compounds read low 1.01 | S. cerevisiae deletion strains, locus YNR049C, strain mso1, active compounds read low 0.99 | S. cerevisiae deletion strains, locus YNR052C, strain pop2, active compounds read low 1 | S. cerevisiae deletion strains, locus YOL006C, strain TOP1, active compounds read low 1.02 | S. cerevisiae deletion strains, locus YOL012C, strain htz1 0.844 | S. cerevisiae deletion strains, locus YOL147C, strain pex11, active compounds read low 1.01 | S. cerevisiae deletion strains, locus YOR001W, strain rrp6, active compounds read low 0.974 | S. cerevisiae deletion strains, locus YOR061W, strain CKA2, active compounds read low 1 | S. cerevisiae deletion strains, locus YOR069W, strain VPS5, active compounds read low 0.999 | S. cerevisiae deletion strains, locus YOR070C, strain gyp1, active compounds read low 0.991 | S. cerevisiae deletion strains, locus YOR080W, strain dia2, active compounds read low 0.981 | S. cerevisiae deletion strains, locus YOR083W, strain WHI5, active compounds read low 0.989 | S. cerevisiae deletion strains, locus YOR106W, strain vam3, active compounds read low 1.01 | S. cerevisiae deletion strains, locus YOR136W, strain idh2, active compounds read low 1.02 | S. cerevisiae deletion strains, locus YOR144C, strain elg1, active compounds read low 1.01 | S. cerevisiae deletion strains, locus YOR184W, strain ser1, active compounds read low 1.02 | S. cerevisiae deletion strains, locus YOR231W, strain MKK1, active compounds read low 1.03 | S. cerevisiae deletion strains, locus YOR265W, strain rbl2, active compounds read low 1 | S. cerevisiae deletion strains, locus YOR270C, strain vph1, active compounds read low 0.981 | S. cerevisiae deletion strains, locus YOR290C, strain snf2, active compounds read low 0.999 | S. cerevisiae deletion strains, locus YOR316C, strain cot1, active compounds read low 1.01 | S. cerevisiae deletion strains, locus YPL051W, strain arl3, active compounds read low 0.993 | S. cerevisiae deletion strains, locus YPL055C, strain LGE1, active compounds read low 0.992 | S. cerevisiae deletion strains, locus YPL078C, strain atp4, active compounds read low 0.997 | S. cerevisiae deletion strains, locus YPL106C, strain sse1, active compounds read low 0.98 | S. cerevisiae deletion strains, locus YPL240C, strain hsp82, active compounds read low 1 | S. cerevisiae deletion strains, locus YPL241C, strain CIN2, active compounds read low 0.999 | S. cerevisiae deletion strains, locus YPL256C, strain CLN2, active compounds read low 1.01 | S. cerevisiae deletion strains, locus YPR119W, strain clb2, active compounds read low 1.02 | S. cerevisiae deletion strains, locus YPR141C, strain kar3, active compounds read low 1.01 | S. cerevisiae deletion strains, locus YPR163C, strain tif3, active compounds read low 1.02 | S. cerevisiae deletion strains, locus YPR167C, strain met16, active compounds read low 1.01 | S. cerevisiae deletion strains, strain wtn01, active compounds read low 1.01 | S. cerevisiae strains, strain wild type, active compounds read low 0.992
